Inconclusive results are not listed. Calls of active or inactive are those of the source. Rule for the calls, unless noted: active = hit-call score of the fitted dose curve at least 0.9, where 1 is the maximum; inconclusive = response in the unintended direction; inactive = score below 0.9.
Experiments:
[1] = target: Estrogen-related receptor gamma (Homo sapiens) (UniProt P62508); assay: ATG_ERRg_TRANS: Attagene TRANS-FACTORIAL HepG2 Assay for human Estrogen-Related Receptor gamma (ERRg) (AID 2282977); details: HepG2 Attagene TRANS reporter, ERRg transactivation;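 note: hits increase reporter signal over DMSO so potencies reflect activators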
Sequence of Estrogen-related receptor gamma (Homo sapiens) (P62508 whole entry, looked up, the tested form may be a part): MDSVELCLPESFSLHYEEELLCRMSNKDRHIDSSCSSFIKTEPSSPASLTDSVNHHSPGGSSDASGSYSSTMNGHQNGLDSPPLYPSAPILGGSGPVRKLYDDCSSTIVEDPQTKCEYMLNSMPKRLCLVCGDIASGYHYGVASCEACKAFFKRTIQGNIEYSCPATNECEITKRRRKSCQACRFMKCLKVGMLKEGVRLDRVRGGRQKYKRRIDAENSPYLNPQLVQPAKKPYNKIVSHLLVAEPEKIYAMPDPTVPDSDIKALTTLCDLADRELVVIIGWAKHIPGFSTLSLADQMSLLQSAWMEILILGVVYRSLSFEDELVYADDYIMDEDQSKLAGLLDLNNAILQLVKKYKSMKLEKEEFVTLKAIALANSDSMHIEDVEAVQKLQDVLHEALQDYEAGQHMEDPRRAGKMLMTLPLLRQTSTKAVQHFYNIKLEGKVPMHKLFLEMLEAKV
Summary of the method: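 Transfect HepG2 with multiple GAL4-UAS reporter transcription units; dose chemicals 24 h; isolate RNA, reverse-transcribe with oligo(dT), PCR-amplify, label with 6-FAM, digest with HpaI; size fragments by capillary electrophoresis. DMSO serves as negative control.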

[2] = target: Glucocorticoid receptor (Homo sapiens) (UniProt P04150); assay: ATG_GR_TRANS: Attagene TRANS-FACTORIAL HepG2 Assay for human Glucocorticoid Receptor (GR) (AID 2282978); details: HepG2 Attagene TRANS GR reporter, mRNA transcription;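 note: activators score as hits since higher reporter transcript over DMSO is fitted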
Sequence of Glucocorticoid receptor (Homo sapiens) (P04150 whole entry, looked up, the tested form may be a part): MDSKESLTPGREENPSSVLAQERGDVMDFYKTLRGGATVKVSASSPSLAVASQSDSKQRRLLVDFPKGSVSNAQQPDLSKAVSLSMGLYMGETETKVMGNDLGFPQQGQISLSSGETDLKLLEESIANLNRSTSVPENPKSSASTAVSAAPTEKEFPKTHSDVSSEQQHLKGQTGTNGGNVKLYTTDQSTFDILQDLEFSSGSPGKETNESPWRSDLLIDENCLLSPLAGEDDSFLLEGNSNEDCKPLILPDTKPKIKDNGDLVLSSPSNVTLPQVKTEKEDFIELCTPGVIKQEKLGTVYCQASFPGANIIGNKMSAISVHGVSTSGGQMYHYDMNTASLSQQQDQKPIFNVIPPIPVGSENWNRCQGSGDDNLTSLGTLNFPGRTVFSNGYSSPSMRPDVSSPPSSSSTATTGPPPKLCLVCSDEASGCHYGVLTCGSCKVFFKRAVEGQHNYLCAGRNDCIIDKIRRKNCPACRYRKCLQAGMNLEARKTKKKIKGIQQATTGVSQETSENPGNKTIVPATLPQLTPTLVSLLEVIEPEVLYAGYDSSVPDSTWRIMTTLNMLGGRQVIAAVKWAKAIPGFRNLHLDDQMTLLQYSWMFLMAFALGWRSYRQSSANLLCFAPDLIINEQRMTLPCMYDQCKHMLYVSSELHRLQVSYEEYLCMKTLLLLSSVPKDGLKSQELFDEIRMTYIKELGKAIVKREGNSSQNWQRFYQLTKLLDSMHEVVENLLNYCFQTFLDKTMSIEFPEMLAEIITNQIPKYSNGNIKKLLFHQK
Summary of the method: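 Fluorescent capillary-electrophoresis quantitation of reporter mRNA is the readout, taken 24 h after dosing human HepG2 cells carrying transiently transfected GAL4-UAS reporter units activated by chimeric NR-GAL4 fusions; activity scored as induction over DMSO.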

[3] = target: Bile acid receptor (Homo sapiens) (UniProt Q96RI1); assay: ATG_FXR_TRANS: Attagene TRANS-FACTORIAL HepG2 Assay for Farnesoid X Receptor (FXR) (AID 2282979); details: HepG2 Attagene TRANS FXR-GAL4 reporter transcription;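 note: hits raise reporter mRNA above DMSO so AC50 marks FXR activation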
Sequence of Bile acid receptor (Homo sapiens) (Q96RI1 whole entry, looked up, the tested form may be a part): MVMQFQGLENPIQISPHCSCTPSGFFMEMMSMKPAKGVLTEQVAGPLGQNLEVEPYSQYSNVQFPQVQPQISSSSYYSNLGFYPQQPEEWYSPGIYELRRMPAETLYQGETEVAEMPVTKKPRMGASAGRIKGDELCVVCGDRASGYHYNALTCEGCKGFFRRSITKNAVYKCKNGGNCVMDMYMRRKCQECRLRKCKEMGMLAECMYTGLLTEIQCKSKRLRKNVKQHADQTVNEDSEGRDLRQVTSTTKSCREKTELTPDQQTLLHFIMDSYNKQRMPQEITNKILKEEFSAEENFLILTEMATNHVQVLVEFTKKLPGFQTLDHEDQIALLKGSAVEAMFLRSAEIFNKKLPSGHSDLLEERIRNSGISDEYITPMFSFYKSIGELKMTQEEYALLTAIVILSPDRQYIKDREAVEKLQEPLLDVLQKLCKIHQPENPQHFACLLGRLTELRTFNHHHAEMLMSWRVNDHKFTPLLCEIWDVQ
Summary of the method: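 Chimeric FXR-GAL4 activity in transiently transfected human HepG2 liver cells is scored as induction of reporter mRNA after 24 h of dosing. Detection uses RT-PCR with fluorescent labelling and capillary electrophoresis, with DMSO serving as baseline.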

[4] = ATG_M_32_TRANS: Attagene TRANS-FACTORIAL HepG2 Assay for M32 Transcription Factor (Internal Marker) (AID 2282984); details: HepG2 Attagene TRANS M32 internal marker reporter
Summary of the method: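 Measures reporter mRNA induction in human HepG2 liver cells after 24 h chemical treatment. Transcripts from transiently transfected GAL4-UAS reporter units are amplified, fluorescently labelled and sized by capillary electrophoresis; gain of signal relative to DMSO.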

[5] = target: Nuclear receptor subfamily 4 group A member 2 (Homo sapiens) (UniProt P43354); assay: ATG_NURR1_TRANS: Attagene TRANS-FACTORIAL HepG2 Assay for human Nuclear Receptor Related Protein 1 (NURR1) (AID 2282985); details: HepG2 Attagene TRANS reporter, mRNA readout
Sequence of Nuclear receptor subfamily 4 group A member 2 (Homo sapiens) (P43354 whole entry, looked up, the tested form may be a part): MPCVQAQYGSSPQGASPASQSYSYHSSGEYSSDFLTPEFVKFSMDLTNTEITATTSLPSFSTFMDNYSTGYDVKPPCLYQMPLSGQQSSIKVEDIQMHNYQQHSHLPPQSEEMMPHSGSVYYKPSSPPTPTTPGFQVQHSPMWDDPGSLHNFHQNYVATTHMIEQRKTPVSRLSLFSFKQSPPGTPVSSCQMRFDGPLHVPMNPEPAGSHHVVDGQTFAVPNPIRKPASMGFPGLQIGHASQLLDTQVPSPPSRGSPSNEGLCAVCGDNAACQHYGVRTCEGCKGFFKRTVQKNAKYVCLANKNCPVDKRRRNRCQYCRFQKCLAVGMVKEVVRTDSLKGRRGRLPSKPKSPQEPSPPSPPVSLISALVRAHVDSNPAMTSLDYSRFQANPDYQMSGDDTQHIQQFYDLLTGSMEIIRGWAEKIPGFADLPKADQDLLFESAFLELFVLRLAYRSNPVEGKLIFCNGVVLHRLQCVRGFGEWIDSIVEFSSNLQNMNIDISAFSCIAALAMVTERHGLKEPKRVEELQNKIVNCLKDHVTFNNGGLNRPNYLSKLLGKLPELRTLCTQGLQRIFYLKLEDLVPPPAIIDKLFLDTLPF
Summary of the method: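 Transient transfection of HepG2, human liver cells, with multiple GAL4-UAS reporter transcription units. Cells dosed 24 h, RNA isolated, reverse-transcribed, PCR-amplified, FAM-labelled, HpaI-digested, sized by capillary electrophoresis. DMSO served as negative control.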

[6] = target: Transcriptional activator Myb (Homo sapiens) (UniProt P10242); assay: ATG_Myb_CIS: Attagene CIS-FACTORIAL HepG2 Assay for human Myeloblastosis (Myb) Proto-Oncogene Transcription Factor (AID 2282986; active = hit-call score of the fitted dose curve at least 0.9, where 1 is the maximum; inactive = score below 0.9); details: HepG2 Attagene CIS-FACTORIAL Myb reporter transcription; actives raise or lower the signal
Sequence of Transcriptional activator Myb (Homo sapiens) (P10242 whole entry, looked up): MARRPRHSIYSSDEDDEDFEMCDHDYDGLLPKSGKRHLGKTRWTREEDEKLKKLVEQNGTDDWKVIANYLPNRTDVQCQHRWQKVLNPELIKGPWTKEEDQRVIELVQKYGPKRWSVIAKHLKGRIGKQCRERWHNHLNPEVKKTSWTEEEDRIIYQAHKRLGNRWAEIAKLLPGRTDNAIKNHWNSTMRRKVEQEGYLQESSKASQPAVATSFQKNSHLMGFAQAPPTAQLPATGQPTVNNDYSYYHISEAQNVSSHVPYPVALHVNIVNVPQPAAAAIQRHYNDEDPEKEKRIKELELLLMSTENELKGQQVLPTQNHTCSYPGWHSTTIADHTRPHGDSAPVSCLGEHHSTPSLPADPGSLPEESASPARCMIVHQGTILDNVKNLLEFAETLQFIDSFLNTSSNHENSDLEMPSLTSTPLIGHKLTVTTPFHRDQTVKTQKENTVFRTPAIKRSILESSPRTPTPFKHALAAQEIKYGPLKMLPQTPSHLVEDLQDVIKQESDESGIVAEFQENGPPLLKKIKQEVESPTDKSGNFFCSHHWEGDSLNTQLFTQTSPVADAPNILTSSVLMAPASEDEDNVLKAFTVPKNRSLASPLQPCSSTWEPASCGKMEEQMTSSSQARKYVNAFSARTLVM
Summary of the method: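 Reporter transcript levels, quantified by fluorescent RT-PCR and capillary electrophoresis, serve as the read-out. Transfected HepG2 cells carrying cis-promoter reporter units are dosed for 24 hours, and curves are fitted bidirectionally against DMSO controls.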

[7] = target: Oxysterols receptor LXR-alpha (Homo sapiens) (UniProt Q13133); assay: ATG_LXRa_TRANS: Attagene TRANS-FACTORIAL HepG2 Assay for human Liver X Receptor alpha (LXRa) (AID 2282980); details: HepG2 Attagene TRANS reporter, LXRa transactivation
Sequence of Oxysterols receptor LXR-alpha (Homo sapiens) (Q13133 whole entry, looked up): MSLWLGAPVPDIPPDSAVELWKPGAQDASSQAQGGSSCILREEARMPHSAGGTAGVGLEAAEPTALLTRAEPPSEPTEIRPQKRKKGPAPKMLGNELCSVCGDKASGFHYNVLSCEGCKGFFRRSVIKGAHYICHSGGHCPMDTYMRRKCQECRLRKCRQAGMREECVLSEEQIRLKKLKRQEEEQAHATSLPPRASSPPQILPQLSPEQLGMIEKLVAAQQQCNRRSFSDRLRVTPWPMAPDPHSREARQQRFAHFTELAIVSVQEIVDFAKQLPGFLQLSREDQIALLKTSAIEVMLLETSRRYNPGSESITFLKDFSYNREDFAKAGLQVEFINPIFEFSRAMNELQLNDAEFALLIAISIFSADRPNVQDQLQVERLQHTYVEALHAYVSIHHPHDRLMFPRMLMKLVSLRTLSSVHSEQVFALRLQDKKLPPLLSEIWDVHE
Summary of the method: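 Transient HepG2 transfectants, 24 h dosing, RT-PCR/CE mRNA reporter quantitation; gain-of-signal vs DMSO.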

[8] = target: Oxysterols receptor LXR-beta (Homo sapiens) (UniProt P55055); assay: ATG_LXRb_TRANS: Attagene TRANS-FACTORIAL HepG2 Assay for human Liver X Receptor beta (LXRb) (AID 2282981); details: HepG2 Attagene TRANS GAL4-LXRb reporter, mRNA
Sequence of Oxysterols receptor LXR-beta (Homo sapiens) (P55055 whole entry, looked up, the tested form may be a part): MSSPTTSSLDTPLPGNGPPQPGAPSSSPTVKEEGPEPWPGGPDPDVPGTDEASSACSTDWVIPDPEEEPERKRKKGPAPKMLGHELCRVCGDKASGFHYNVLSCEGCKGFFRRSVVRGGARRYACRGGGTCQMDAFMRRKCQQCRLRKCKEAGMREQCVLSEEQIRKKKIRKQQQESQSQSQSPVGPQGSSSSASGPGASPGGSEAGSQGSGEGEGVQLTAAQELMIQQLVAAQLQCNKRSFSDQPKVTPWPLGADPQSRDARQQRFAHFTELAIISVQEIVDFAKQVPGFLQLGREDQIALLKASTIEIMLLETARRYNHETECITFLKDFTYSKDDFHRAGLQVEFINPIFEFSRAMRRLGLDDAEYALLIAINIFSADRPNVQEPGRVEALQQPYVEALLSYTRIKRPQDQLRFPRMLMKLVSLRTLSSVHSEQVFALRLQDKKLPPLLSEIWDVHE
Summary of the method: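 Transient transfection HepG2 (multiplexed RTUs, GAL4-UAS); NR-Gal4 chimera; 24 h exposure; RNA → RT-PCR → 6-FAM primer extension → HpaI → CE; increase vs DMSO.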

[9] = target: Hepatocyte nuclear factor 4-alpha (Homo sapiens) (UniProt P41235); assay: ATG_HNF4a_TRANS: Attagene TRANS-FACTORIAL HepG2 Assay for human Hepatocyte Nuclear Factor 4 alpha (HNF4a) (AID 2282982); details: HepG2 HNF4a transactivation reporter, mRNA readout
Sequence of Hepatocyte nuclear factor 4-alpha (Homo sapiens) (P41235 whole entry, looked up, the tested form may be a part): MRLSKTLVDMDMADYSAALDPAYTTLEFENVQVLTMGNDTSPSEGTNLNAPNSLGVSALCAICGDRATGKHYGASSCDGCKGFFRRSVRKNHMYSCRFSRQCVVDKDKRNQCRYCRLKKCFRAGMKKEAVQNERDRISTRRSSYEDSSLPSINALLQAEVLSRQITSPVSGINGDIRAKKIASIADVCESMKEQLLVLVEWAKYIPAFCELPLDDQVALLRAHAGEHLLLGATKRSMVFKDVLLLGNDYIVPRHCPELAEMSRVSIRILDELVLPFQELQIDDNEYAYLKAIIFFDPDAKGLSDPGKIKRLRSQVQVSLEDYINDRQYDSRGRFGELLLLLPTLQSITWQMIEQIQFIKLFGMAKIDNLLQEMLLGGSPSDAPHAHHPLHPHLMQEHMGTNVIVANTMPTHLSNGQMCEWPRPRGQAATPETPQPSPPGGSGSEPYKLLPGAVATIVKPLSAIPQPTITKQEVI
Summary of the method: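 Readout is fluorescent reporter-transcript fragments resolved by capillary electrophoresis after RT-PCR from HepG2 cells dosed for 24 h. Cells carried transfected GAL4-UAS reporter constructs measuring exogenous NR-GAL4 chimera activity; DMSO served as baseline.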

[10] = ATG_M_06_TRANS: Attagene TRANS-FACTORIAL HepG2 Assay for M06 Transcription Factor (Internal Marker) (AID 2282983); details: HepG2 Attagene TRANS M06 internal marker reporter
Summary of the method: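 Measured by capillary electrophoresis of fluorescently labelled RT-PCR products, this endpoint reflects reporter mRNA in HepG2 cells harbouring exogenous NR-GAL4 reporter constructs after 24 h exposure, with DMSO as baseline.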

Measured: outcome

CC(C)CC=C(C=O)c1ccccc1
inactive: [1] | [2] | [3] | [4] | [5] | [6]

FC(F)(F)C(F)(F)C(F)(F)C(F)(F)C(F)(F)C(F)(F)C(F)(F)CCI
not listed: [1]
inactive: all other assays above

CCOC(=O)CC(=O)C(F)(F)C(F)(F)F
not listed: [3] | [4] | [10]
inactive: all other assays above

NS(=O)(=O)C(F)(F)C(F)(F)C(F)(F)C(F)(F)C(F)(F)C(F)(F)F
not listed: [1] | [5]
inactive: all other assays above

CN1CN(C)CN(C)C1
not listed: [2] | [7] | [9]
inactive: all other assays above

Oc1ccc2c(c1)CCC2
inactive: [1] | [8] | [9] | [10] | [4] | [6]

OCCCCl
inactive: [1] | [2] | [10] | [4] | [5] | [6]

O=C(Cl)C(F)(F)C(F)(F)C(F)(F)C(F)(F)C(F)(F)C(F)(F)F
not listed: [1]
inactive: all other assays above

Cc1ccc2c(c1)OCC(=O)CO2
inactive: [1] | [2] | [7] | [8] | [5] | [6]

CCOC(=O)CCC(C)=O
inactive: [1] | [7] | [8] | [4] | [6]

CCOC(C=C(C)CCC=C(C)C)OCC
inactive: [1] | [9] | [4] | [5] | [6]

C[Si](Cl)(Cl)CCC(F)(F)C(F)(F)C(F)(F)C(F)(F)C(F)(F)C(F)(F)F
not listed: [1]
inactive: all other assays above

CSc1ccc(O)cc1C
inactive: [1] | [2] | [3] | [6]

CCCCCCCC/C=C\CCCCCCCC(=O)N(C)CC(=O)O
inactive: [1] | [2] | [10] | [4] | [6]

Nc1c(Br)cc([N+](=O)[O-])cc1Br
not listed: [5] | [8]
inactive: all other assays above

OCC(F)(F)C(F)(F)C(F)(F)C(F)(F)C(F)(F)C(F)(F)CO
not listed: [1] | [9]
inactive: all other assays above

OCC(O)CC(F)(F)C(F)(F)C(F)(F)C(F)(F)C(F)(F)C(F)(F)C(F)(F)C(F)(F)F (centres undefined)
not listed: [2] | [4]
inactive: all other assays above

CNS(=O)(=O)C(F)(F)C(F)(F)C(F)(F)C(F)(F)C(F)(F)C(F)(F)C(F)(F)C(F)(F)F
not listed: [2] | [10]
inactive: all other assays above

From PubChem BioAssay (EPA / NIEHS)
